# HPGD inh: blocks human HPGD enzyme activity | P15428 | purified HPGD, NADH fluorescence kinetic, PGE2 substrate | Potency, µM, for the others: at the highest dose activity change, negative = inhibition, actives largely listed as inhibitors | actives 4.3% (n = 150,000) | AID 894
#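 20 nM HPGD preincubated 15 min at room temperature with compound in 50 mM Tris-HCl pH 8, 0.01% Tween 20. Started with 1 mM NAD+ and 30 uM prostaglandin E2; NADH fluorescence (360/450 nm) read 5 times over 30-s intervals, last minus first.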
# ALDH1A1 inh: ALDH1A1 (human) enzyme inhibition; actives 7.3% (n = 220,000); P00352; Purified ALDH1A1, NADH fluorescence, propionaldehyde substrate; AID 1030; Potency, µM (highest dose often 75.3 µM), inactives show top-dose activity, negative = inhibition, usual class: inhibitors;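 further: plate controls were no enzyme wells and a reference inhibitor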
# Target sequence (P00352 whole entry, looked up): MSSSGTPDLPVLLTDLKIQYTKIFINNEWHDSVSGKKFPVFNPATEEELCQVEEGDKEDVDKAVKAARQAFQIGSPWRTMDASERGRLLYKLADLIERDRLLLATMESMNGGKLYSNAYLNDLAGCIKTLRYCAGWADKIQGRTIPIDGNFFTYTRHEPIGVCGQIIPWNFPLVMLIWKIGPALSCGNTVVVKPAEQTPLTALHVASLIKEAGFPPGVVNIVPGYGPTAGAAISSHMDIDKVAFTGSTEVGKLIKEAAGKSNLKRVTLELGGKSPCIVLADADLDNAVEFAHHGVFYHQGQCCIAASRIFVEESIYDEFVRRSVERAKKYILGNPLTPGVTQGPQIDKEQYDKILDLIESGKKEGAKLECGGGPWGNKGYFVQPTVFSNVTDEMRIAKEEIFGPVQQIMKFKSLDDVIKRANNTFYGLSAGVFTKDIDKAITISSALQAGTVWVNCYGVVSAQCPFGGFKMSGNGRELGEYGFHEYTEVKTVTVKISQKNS
# Tau FP inhib: inhibitors of human tau fibril formation. Potency, µM (highest dose often 57.7 µM), for the others: at the top dose activity, negative = inhibition, most hits filed as inhibitors. P10636. actives 0.39% (n = 280,000). K18 P301L tau heparin fibrillization, Alexa594 FP, 6 h; active means well fitted curve in the direction sought with a large enough effect; inconclusive means small, poorly fitted or top-dose-only effect, or another doubt; inactive means no such curve, though single readings can be large; an effect the other way counts as inactive or inconclusive; further: nearly all actives have a fitted effect of over 55% in size
# Target sequence (P10636 561-689 P618L limits assumed): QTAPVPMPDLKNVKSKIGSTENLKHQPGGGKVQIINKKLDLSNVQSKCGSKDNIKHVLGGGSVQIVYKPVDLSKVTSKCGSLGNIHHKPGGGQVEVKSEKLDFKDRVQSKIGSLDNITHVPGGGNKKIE
#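 Human K18 P301L fragment (15 uM unlabeled plus 0.24 uM Alexa 594-labeled) in 100 mM sodium acetate pH 7 with compound, aggregation induced by 20 uM heparin for 6 hr at 37 C. ThT (30 uM) added for 1 hr, then Alexa 594 FP read.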
# Tau ThT inhib: inhibitors of human tau fibril formation, thioflavin T binding; P10636; actives 2.1% (n = 270,000); recombinant tau K18 P301L, heparin-induced fibrillization, ThT fluorescence; AID 1460; Potency, µM (series often up to 57.4 µM), for the others: at the highest dose activity, negative = inhibition, most hits filed as inhibitors; active means well fitted curve in the direction sought with a large enough effect; inconclusive means small, poorly fitted or top-dose-only effect, or another doubt; inactive means no such curve, though single readings can be large; an effect the other way counts as inactive or inconclusive; further: nearly all actives have a fitted effect of over 55% in size
#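 In this qHTS, human K18 P301L tau is incubated with compound and heparin for 6 hr at 37 C, and Thioflavin T fluorescence then reports fibril load.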
# Tau fluor counter: counter-screen for tau fibril formation inhibitors; actives 0.93% (n = 280,000); tau K18 P301L Alexa594 fluorescence, heparin fibrillization; Potency, µM (doses to about 57.7 µM), for inactives: top-dose activity change, negative = decrease; active means well fitted curve in the direction sought with a large enough effect; inconclusive means small, poorly fitted or top-dose-only effect, or another doubt; inactive means no such curve, though single readings can be large; an effect the other way counts as inactive or inconclusive; further: nearly all actives have a fitted effect of over 55% in size
#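 Human tau K18 P301L (15 uM unlabeled, 0.24 uM Alexa 594-labeled) in 100 mM sodium acetate pH 7 with 20 uM heparin, 6 hr at 37 C. ThT 30 uM added, 1 hr ambient; Alexa 594 FP and total fluorescence read at 555/632 nm.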
# KDM4E inh: blocks human JMJD2E demethylase activity; Potency, µM (doses to about 57.1 µM), without a hit: at the top dose activity change, negative = inhibition, hits mostly inhibitors; JMJD2E catalytic domain, FDH-coupled NADH fluorescence (FDH is formaldehyde dehydrogenase); B2RXH2; AID 2147; actives 1.6% (n = 230,000);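 further: 0% = wells with enzyme and -100% = buffer wells without enzyme; nearly all actives have a fitted effect of over 50% in size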
# * hit, by the source's call; ? = inconclusive; / = no result given; ! = not active in a repeat; [ ] = another dose, or the depositor's remark. Compounds with a hit are over-represented: about 9.9% of the library has one in this group of screens. Unless noted, the call rests on the fitted dose curve; in most records, active means well fitted inhibition curve with a large enough effect (not every such curve was filed as active); inconclusive means small, poorly fitted or top-dose-only effect, or another doubt; inactive means no such curve, though single readings can be large or run the other way. Unless noted, on the % scale 0 is the no-effect control and ±100 the full control effect; potency means the concentration at half of the fitted maximal effect.
SMILES,HPGD inh,ALDH1A1 inh,Tau FP inhib,Tau ThT inhib,Tau fluor counter,KDM4E inh
COc1cccc(/C=C/C(=O)c2ccc(NS(=O)(=O)c3ccc(C)cc3)cc2)c1,-16%,-8%,5%,1%,-9%,1%
COc1ccc(C(=O)/C=C/Nc2ccc([N+](=O)[O-])cc2C)cc1OC,-8%,?,?,1.6µM*,?,1%
Cc1ccsc1-c1n[nH]c(=S)n1CC(C)C,-18%,25µM*,3%,?,-13%,5%
COc1ccc(S(=O)(=O)Nc2cc(C)c(O)cc2C(C)C)cc1,-18%,-8%,6%,-11%,-2%,0%
NC(=S)NNc1cccc2cccnc12,/,3.5µM*,7.9µM*,3.5µM*,?,-8%
COc1cccc(N2CCN(C(=O)C3CCC(CNS(=O)(=O)c4ccc(Br)s4)CC3)CC2)c1 (stereo not given),/,/,?,-13%,-4%,/
C=C(C)C(O)/C=C/C=C/c1ccccc1 (stereo not given),/,-13%[13.5 µM],-5%[11.6 µM],-20%[11.5 µM],-14%[11.6 µM],/
Cc1nc2ccc(-c3nc4ccccc4o3)cc2[nH]1,?,?,-8%,-14%,-18%,?
O=C(O)COc1ccccc1C1C2C(=O)N(c3ccccc3)C(=O)C2ON1c1ccccc1 (stereo not given),-6%,25µM*,-2%,-16%,-11%,1%
CCS(=O)(=O)N1CCC(C(=O)NCCC2=CCCCC2)CC1,-4%,?,1%,-5%,-9%,4%
Cc1ccc(Cn2c(SCC(=O)NCC3CCCO3)nc3ccsc3c2=O)cc1 (stereo not given),/,20µM*,-10%,2%,-10%,8%
Cc1ccc2occ(/C=C/C(=O)c3ccccc3O)c(=O)c2c1,-17%,7.9µM*,8%,?,-5%,-4%
Cc1ccc(C(=O)NC(=S)Nn2cnnc2)cc1,?,20µM*,-10%,-1%,-3%,-9%
CCCC(=O)Nc1nnc2n1CCS2,/,/,-6%,-2%,-6%,/
CC1CCN(C(=S)c2ccc3c(c2)OCO3)CC1,28µM*,?,2%,-10%,-11%,-5%
Cn1ncc(N=Cc2ccccc2O)c1C(=O)Nc1ccccc1,-16%,-9%,-10%,-5%,-24%,-1%
COc1ccc(C)cc1NC(=O)c1ccc([N+](=O)[O-])cc1[N+](=O)[O-],/,11%,9%,-8%,-7%,8%
CC(=O)N1CCC2(CC1)OC(=O)C(C)=C2C(=O)NCc1ccc(Cl)cc1,/,/,-1%,7%,2%,/
Cc1ccc(-n2ncc3c(NCC(C)C)ncnc32)c(C)c1,/,/,-6%,-6%,-9%,/
CCCCOCCOCCSC#N,-7%,-4%,/,/,/,/
COC(=O)c1c(-c2cc(OC)c(OC)c(OC)c2)c2ccnc(OCc3ncccn3)c2c(=O)n1Cc1ccnc(C)c1,-26%,-7%,5%,-1%,1%,1%
O=S(=O)(c1ccccc1)N1CCC[C@@]2(CCN(c3ccncc3)C2)C1,6%,5%,/,/,/,/
CCOC(=O)c1sc(NC(=O)CSc2nc3c(c(=O)n2-c2ccc(C)cc2)SCC3)c(C(=O)OCC)c1C,-29%,9.5µM*,2%,-3%,-8%,-1%
CCCCN1C(C)=CC(=C2C(=O)c3ccccc3C2=O)C=C1C,/,14µM*,-1%,?,-6%,2%
CCOC(=O)C(CC)Sc1c(CC)cnc2c1c(=O)n(C)c(=O)n2C (stereo not given),/,/,-15%,-4%,-10%,/
SMILES,HPGD inh,ALDH1A1 inh,Tau FP inhib,Tau ThT inhib,Tau fluor counter,KDM4E inh
CN1C(=O)C2(c3ccccc31)N(c1ccc(Br)cc1)C(=O)CS2(=O)=O (stereo not given),/,/,-5%,4%,0%,/
Cc1ccc(C(=O)Nc2nc(=O)n(C)s2)cc1,0%,1%,-5%,6%,-2%,11%
CCC(=O)N1c2ccccc2-c2nnc(SC)nc2OC1c1ccc(N(C)C)cc1 (stereo not given),-5%,16µM*,3%,-14%,-10%,2%
CCOc1ccc2ncc(C(=O)c3ccc(OC)cc3)c(N3CCN(CC)CC3)c2c1,/,0.71µM*,2%,-6%,0%,4%
CC(=O)c1ccc(NC(=O)c2cc(Cl)sc2Cl)cc1,-15%,11%,-2%,?,-19%,-4%
O=C(Nc1ccc(O)cc1)C1CC=CCC1 (stereo not given),-10%,?,?,25µM*,28µM*[quencher],-6%
O=C1c2oc3ccc(Cl)cc3c(=O)c2C(c2ccccn2)N1CCCN1CCOCC1 (stereo not given),-29%,7.9µM*,6%,?,4%,?
COCCNC(=O)c1ccc2c(c1)ncn2-c1ccc(F)c(F)c1,2.5µM*,-15%,-11%,-4%,0%,3%
C=CCn1c(O)c(N=NC(=S)Nc2ccc(OC)c(Cl)c2)c2ccccc21,-19%,22µM*,3%,?,?,4%
COc1ccc(NC(=O)CSc2nnc(Cc3cccn3C)n2-c2ccc(OC)cc2)cc1,-3%,14µM*,1%,-17%,-20%,-8%
CCOC(=O)c1sc(=S)n(Cc2ccccc2)c1N,-13%,-7%,12%,-15%,16µM*[quencher],7%
Cc1nn(C(C)C(=O)Nc2sc3c(c2C#N)CCCC3)c(C)c1[N+](=O)[O-] (stereo not given),-4%,-10%,-3%,-10%,-23%,3%
C=C(C(=O)c1ccccc1)C(CC(=O)c1ccccc1)c1ccccc1 (stereo not given),-13%,?,5%,?,-6%,?
O=C(Nc1ccc(S(=O)(=O)Nc2ncccn2)cc1)c1ccc(S(=O)(=O)N2CCCC2)cc1,/,25µM*,7%,3%,-3%,1%
C(=N\Nc1nc2ccccc2[nH]1)/c1cccs1,/,2.8µM*,18µM*,5µM*,?,15%
COc1cc(NC(=O)c2cccs2)c(OC)cc1NC(=O)CCC(=O)Nc1ccc2ncccc2c1,/,0%,-7%,?,?,?
S=c1[nH]nc(-c2ccccn2)n1/N=C/c1cccc(Cl)c1,/,?,-8%,-9%,-10%,-6%
CCOC(=O)/C(C#N)=C1\CCCN1CC(N)=S,?,20µM*,-10%,?,2%,9%
O=C(OCc1cc(=O)n2nc(-c3cccs3)sc2n1)c1ccc(F)cc1,/,/,2%,?,-10%,/
Nc1sc(-c2ccccc2)cc1C(=O)N/N=C/c1ccc(Cl)cc1,/,/,-4%,4µM*,14µM*[quencher],-29%
COc1cc(/C=C/C(=O)c2c(O)cc(C)oc2=O)cc(OC)c1O,-11%,-3%,-14%,28µM*,?,?

# Screening data (PubChem)
